# Experimental data: PubChem BioAssay (NCATS)
# “And” between values parts separate entries of the source, which are not always exact repeats. Equal values may be shown once. Records with an inconclusive call do not appear. Entries that show only a call come without a potency. The source made the active and inactive calls. Unless noted, the call rests on the fitted dose curve; in most records, active means well fitted curve in the direction sought with a large enough effect; inconclusive means small, poorly fitted or top-dose-only effect, or another doubt; inactive means no such curve, though single readings can be large; an effect the other way counts as inactive or inconclusive.
# Legend:
# [1] = target: M-phase phosphoprotein 8 (Homo sapiens) (UniProt Q99549); experiment: qHTS Validation Assay for Inhibitors for MPP8 Chromodomain Interactions with Methylated Histone Tails (AID 488949); further: nearly all actives have a fitted effect of over 55% in size; further: potency means the concentration at half of the fitted maximal effect
# Summary of the method: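 MPP8 (50 nM) was preincubated with biotinylated H3(1-18)K9me3 peptide (50 nM) in PBS pH 7.4, 0.01% Tween-20 for 30 min at room temperature, then with compounds for 30 min; binding was detected by AlphaScreen.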
# [2] = target: Transient receptor potential cation channel subfamily V member 1 (Homo sapiens) (UniProt Q8NER1); experiment: HTS Assay for Compounds that Act as Enhancers of the Vanilloid Receptor 1 (AID 488979)
# Transient receptor potential cation channel subfamily V member 1 (Homo sapiens), sequence (Q8NER1 whole entry, looked up): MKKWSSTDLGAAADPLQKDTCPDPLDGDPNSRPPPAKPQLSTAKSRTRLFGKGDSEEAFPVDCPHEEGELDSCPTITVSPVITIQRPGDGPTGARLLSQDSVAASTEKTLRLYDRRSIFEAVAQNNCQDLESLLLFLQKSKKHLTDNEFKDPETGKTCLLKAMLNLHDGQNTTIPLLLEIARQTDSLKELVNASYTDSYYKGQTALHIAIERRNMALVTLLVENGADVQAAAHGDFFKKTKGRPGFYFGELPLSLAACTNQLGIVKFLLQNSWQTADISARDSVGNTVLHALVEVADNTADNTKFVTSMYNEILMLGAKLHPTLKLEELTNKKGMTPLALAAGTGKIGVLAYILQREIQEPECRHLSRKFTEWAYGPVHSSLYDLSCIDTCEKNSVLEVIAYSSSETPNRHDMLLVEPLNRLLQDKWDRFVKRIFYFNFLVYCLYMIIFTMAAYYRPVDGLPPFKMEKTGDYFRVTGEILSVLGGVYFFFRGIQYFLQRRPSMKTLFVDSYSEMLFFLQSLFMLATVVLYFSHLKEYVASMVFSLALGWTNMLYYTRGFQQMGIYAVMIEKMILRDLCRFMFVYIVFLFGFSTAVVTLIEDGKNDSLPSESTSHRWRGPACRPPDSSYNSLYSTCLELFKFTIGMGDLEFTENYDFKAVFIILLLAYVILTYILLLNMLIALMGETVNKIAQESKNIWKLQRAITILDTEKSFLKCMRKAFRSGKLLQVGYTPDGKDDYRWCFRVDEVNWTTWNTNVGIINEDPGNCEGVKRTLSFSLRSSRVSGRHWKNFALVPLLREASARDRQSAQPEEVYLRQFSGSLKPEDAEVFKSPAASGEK
# Summary of the method: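 TRPV1-expressing cells loaded with Fluo-8 calcium dye; compounds added and calcium influx read kinetically for 3 min (agonist phase), then capsaicin at EC20 added and read 2 min more for enhancement. Fluorescence ex 480/em 520 nm.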
# [3] = target: Thyrotropin receptor (Homo sapiens) (UniProt P16473); experiment: qHTS Assay for Antagonists of the Thyroid Stimulating Hormone Receptor (AID 488980); further: series mostly up to about 58 µM
# Thyrotropin receptor (Homo sapiens), sequence (P16473 whole entry, looked up): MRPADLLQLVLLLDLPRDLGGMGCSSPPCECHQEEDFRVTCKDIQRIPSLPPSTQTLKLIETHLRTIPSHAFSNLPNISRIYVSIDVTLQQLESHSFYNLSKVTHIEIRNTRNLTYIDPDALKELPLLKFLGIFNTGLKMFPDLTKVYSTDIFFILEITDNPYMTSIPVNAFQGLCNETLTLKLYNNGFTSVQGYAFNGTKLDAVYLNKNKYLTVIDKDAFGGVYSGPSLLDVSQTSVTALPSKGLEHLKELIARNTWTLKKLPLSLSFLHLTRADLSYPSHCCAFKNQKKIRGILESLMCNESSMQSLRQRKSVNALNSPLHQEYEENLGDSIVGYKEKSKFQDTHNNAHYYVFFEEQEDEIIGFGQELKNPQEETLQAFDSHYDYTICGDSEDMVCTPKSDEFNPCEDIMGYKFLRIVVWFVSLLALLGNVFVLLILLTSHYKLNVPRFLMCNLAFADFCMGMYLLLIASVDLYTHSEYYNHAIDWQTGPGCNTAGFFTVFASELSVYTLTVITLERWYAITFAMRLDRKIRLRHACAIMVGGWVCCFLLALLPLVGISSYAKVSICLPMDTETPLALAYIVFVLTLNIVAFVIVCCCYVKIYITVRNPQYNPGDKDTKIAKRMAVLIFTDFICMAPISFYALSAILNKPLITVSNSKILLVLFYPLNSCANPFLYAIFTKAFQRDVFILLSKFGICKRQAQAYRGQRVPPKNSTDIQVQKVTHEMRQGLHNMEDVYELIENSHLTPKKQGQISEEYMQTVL
# Summary of the method: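 HEK293 cells transfected with human TSHR, suspended in HEPES-buffered HBSS with 70 uM RO 20-1724, were treated with compounds plus TSH at EC80 (4 nM final). cAMP was measured by competitive HTRF (cryptate anti-cAMP antibody, cAMP-d2 acceptor).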
# [4] = target: Thyrotropin-releasing hormone receptor (Homo sapiens) (UniProt P34981); experiment: qHTS for Small Molecule Agonists and Allosteric Enhancers of Human TRH Receptor: Validation Screen for Agonists (AID 493127;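 active means calcium activation more than 3 SD above the typical response in the agonist read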;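 further: intracellular calcium rise by fluo-8 fluorescence before TRH EC20 addition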); conditions: TRH receptor agonist cell assay; at 2 µM; stronger effect = higher value
# Thyrotropin-releasing hormone receptor (Homo sapiens), sequence (P34981 whole entry, looked up): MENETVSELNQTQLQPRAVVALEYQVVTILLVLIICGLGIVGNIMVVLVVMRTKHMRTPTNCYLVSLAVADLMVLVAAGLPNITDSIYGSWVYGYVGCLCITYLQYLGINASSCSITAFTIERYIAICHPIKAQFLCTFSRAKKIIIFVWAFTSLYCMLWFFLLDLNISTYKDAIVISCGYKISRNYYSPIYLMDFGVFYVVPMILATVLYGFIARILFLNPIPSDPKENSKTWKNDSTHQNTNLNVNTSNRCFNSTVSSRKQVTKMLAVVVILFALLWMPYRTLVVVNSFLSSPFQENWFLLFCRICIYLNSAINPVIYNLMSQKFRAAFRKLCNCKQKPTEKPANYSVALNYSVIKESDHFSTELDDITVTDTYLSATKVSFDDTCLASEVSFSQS
# Summary of the method: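 Kinetic fluorescence assay of agonist-induced calcium release: overnight-plated TRHR cells, room-temperature fluo-8 loading, baseline then compound addition with per-second reads.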
# [5] = Validation screen for small molecules that induce DNA re-replication in SW480 colon adenocarcinoma cells (AID 504364)
# Summary of the method: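 Hoechst-stained SW480 nuclei, imaged at 405 nm excitation after 48 hr compound exposure, were counted for elevated DNA content as the re-replication signal.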
# [6] = target: ATP-dependent 6-phosphofructokinase (Trypanosoma brucei brucei) (UniProt O15648); experiment: qHTS Assay to Find Inhibitors of T. brucei phosphofructokinase: hit validation (AID 492961); further: potency means the concentration at half of the fitted maximal effect
# ATP-dependent 6-phosphofructokinase (Trypanosoma brucei brucei), sequence (O15648 whole entry, looked up): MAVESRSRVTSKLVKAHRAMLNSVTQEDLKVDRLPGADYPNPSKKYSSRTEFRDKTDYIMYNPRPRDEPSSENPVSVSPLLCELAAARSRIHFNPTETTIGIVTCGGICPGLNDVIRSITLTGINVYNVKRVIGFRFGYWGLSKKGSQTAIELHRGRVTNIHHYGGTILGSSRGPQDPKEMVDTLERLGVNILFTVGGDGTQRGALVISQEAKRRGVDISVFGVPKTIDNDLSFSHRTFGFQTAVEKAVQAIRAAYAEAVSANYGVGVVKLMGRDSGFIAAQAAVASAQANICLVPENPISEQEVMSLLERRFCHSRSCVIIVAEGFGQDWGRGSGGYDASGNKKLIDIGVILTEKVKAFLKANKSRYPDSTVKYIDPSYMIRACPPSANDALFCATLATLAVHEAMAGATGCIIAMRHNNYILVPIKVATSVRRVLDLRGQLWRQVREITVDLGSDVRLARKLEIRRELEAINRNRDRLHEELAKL
# Summary of the method: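 PFK 1.25 nM, F6P 0.5 mM, ATP 0.1 mM, MgCl2 5 mM, 0.1 M TEA pH 8.0, Tween20 0.01%, BSA 0.1%; 45 min RT. ADP-Glo two-step detection, luminescence. qHTS titration; curve fitting with curve-class categorization.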
# [7] = target: Thioredoxin reductase 1, cytoplasmic (Rattus norvegicus) (UniProt O89049); experiment: qHTS Assay for Inhibitors of Mammalian Selenoprotein Thioredoxin Reductase 1 (TrxR1) (AID 488773); conditions: Potency: inhibition;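 further: drop in NADPH fluorescence over an 8 min run after selenite addition; series mostly up to about 57 µM; nearly all actives have a fitted effect of over 40% in size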
# Thioredoxin reductase 1, cytoplasmic (Rattus norvegicus), sequence (O89049 whole entry, looked up): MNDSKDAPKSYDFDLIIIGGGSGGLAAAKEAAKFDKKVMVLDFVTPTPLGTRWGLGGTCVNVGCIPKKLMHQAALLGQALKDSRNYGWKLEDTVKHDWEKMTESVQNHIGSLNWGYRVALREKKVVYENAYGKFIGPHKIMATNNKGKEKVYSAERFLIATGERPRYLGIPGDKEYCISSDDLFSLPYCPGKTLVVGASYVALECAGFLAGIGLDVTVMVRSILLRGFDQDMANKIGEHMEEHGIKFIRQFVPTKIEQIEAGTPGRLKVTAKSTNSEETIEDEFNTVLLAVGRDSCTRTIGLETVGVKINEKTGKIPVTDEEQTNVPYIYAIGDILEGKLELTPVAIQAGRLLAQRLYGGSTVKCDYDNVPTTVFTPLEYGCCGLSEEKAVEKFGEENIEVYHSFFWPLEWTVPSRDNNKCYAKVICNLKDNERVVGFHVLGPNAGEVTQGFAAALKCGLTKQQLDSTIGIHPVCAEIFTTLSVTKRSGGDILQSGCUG
# Summary of the method: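 Inhibition is scored from the loss of NADPH fluorescence between first and last reads of an 8-min kinetic run. Selenite (400 uM) was the substrate, added after 15 min compound preincubation at room temperature.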
# [8] = target: Flap endonuclease 1 (Homo sapiens) (UniProt P39748); experiment: qHTS Validation Assay for the Inhibitors of Human Flap endonuclease 1 (FEN1) (AID 488816); further: potency means the concentration at half of the fitted maximal effect
# Flap endonuclease 1 (Homo sapiens), sequence (P39748 whole entry, looked up): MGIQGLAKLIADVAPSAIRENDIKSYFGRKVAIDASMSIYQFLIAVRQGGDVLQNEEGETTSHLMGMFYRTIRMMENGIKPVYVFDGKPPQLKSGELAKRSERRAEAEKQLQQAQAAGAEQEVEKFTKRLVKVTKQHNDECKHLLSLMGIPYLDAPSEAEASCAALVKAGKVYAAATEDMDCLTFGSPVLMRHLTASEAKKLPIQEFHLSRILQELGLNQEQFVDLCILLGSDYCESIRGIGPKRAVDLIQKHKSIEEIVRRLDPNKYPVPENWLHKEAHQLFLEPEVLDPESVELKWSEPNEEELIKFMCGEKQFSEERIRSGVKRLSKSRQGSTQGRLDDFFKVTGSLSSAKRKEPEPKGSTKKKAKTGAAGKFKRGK
# Summary of the method: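 Steps: add FEN1 (10 nM reagent) or buffer only; pin compounds; hold 15 min at room temperature; start with substrate, 50 nM final; read at 0 and 15 min; correct, normalize and fit a four-parameter Hill curve.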
# [9] = target: Methanococcus maripaludis chaperonin (MmCpn) (UniProt Q6LX38); experiment: High-Throughput Screening for Modulators of Cytosolic Chaperonin Activity: MmCpn Primary Screen (AID 488978);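 further: 50 nM MmCpn enzyme hydrolysing 30 µM ATP at 37 °C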
# Methanococcus maripaludis chaperonin (MmCpn), sequence (Q6LX38 1-543): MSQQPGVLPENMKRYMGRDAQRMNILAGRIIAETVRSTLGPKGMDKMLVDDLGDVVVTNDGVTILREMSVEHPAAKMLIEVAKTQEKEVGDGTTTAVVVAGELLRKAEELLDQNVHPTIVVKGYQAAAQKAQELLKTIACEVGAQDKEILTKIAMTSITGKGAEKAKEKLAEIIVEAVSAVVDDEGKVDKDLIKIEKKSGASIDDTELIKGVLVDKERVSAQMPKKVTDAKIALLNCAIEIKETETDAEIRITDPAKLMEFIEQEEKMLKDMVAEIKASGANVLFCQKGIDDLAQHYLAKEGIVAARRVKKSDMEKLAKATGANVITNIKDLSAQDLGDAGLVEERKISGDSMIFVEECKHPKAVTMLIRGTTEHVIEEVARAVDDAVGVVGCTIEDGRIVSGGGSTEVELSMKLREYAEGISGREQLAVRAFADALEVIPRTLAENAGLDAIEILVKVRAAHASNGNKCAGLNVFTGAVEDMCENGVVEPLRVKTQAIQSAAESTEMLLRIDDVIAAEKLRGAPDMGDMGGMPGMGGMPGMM
# Summary of the method: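 MmCpn (50 nM final) was preincubated with compound 5 min at RT, then 30 uM ATP (final) was added and the reaction ran 10 min at 37C. ADP produced was detected by Transcreener HTRF (ex 320 nm; em 590/665 nm).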
# [10] = target: D(1A) dopamine receptor (Homo sapiens) (UniProt P21728); experiment: HTS Assay for Allosteric Agonists of the Human D1 Dopamine Receptor: Primary Screen for Agonists (AID 488981)
# D(1A) dopamine receptor (Homo sapiens), sequence (P21728 whole entry, looked up): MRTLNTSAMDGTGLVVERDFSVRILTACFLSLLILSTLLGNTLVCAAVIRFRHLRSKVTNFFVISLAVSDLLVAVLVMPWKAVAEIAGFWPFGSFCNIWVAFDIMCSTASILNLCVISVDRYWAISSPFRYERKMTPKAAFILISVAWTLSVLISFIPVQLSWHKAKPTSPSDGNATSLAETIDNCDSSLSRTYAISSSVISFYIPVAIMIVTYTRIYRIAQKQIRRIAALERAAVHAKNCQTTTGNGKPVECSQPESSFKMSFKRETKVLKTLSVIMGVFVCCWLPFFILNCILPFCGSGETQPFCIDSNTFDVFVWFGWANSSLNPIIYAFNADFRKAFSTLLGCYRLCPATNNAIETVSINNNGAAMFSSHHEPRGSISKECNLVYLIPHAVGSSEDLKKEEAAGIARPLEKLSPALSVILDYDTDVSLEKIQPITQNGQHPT
# Summary of the method: (§1)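 Tetracycline-induced HEK293 T-REx cells force-coupled to calcium signalling were incubated overnight at 30 C and dye-loaded at room temperature. Calcium flux over 180 s after compound addition flagged agonists; a further 180 s read after EC20 dopamine flagged potentiators.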
# [11] = target: D(1A) dopamine receptor (Homo sapiens) (UniProt P21728); experiment: HTS Assay for Allosteric Agonists of the Human D1 Dopamine Receptor: Primary Screen for Antagonists (AID 488983);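 further: calcium flux response to an EC80 dopamine challenge measured with no-wash dye; nearly all actives have a fitted effect of over 65% in size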
# Summary of the method: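 In this primary screen, compounds are applied to calcium-dye-loaded HEK293 T-REx cells with force-coupled D1 expression induced overnight at 30 C. An EC80 of dopamine follows the 180 s compound phase, and calcium is monitored for a further 180 s.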
# [12] = Validation screen for small molecules that induce genotoxicity in human embryonic kidney (HEK293T) cells expressing luciferase-tagged ELG1 (AID 493106)
# Summary of the method: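 In this validation screen, increased ELG1-luciferase signal flags compounds causing genetic stress. HEK293T reporter cells are treated 16 hr (37 °C, 5% CO2), developed with ONE-Glo for 30 min at room temperature, and imaged on a CCD-based reader.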
# [13] = target: ATPase family AAA domain-containing protein 5 (Homo sapiens) (UniProt Q96QE3); experiment: Validation screen for small molecules that inhibit ELG1-dependent DNA repair in human embryonic kidney (HEK293T) cells expressing luciferase-tagged ELG1 (AID 493107); further: nearly all actives have a fitted effect of over 70% in size; further: potency means the concentration at half of the fitted maximal effect
# Summary of the method: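 Compounds reducing 5-fluorouridine-driven ELG1-luciferase signal in HEK293T cells were scored; exposure lasted 16 hr at 37 °C with luminescence detected via ONE-Glo.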
# [14] = Nrf2 qHTS screen for inhibitors: Validation (AID 493153; active means well fitted inhibition curve with a large enough effect in the main read-out, with a control signal flat, not every such curve was filed as active); conditions: Potency: luciferase luminescence; viability change: measured here: cytotoxicity max response
# Summary of the method: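 In this counterscreened reporter format, each well gives two signals: CellTiter-Fluor fluorescence for cytotoxicity and ARE-luciferase luminescence for Nrf2 function. A549 ARE_Fluc cells in 5% FBS OPTI-MEM were exposed to compound titrations for 18-24 h.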
# [15] = target: Galactokinase (Homo sapiens) (UniProt P51570); experiment: qHTS Validation Assay for Inhibitors of Human Galactokinase (GALK) (AID 493189)
# Galactokinase (Homo sapiens), sequence (P51570 whole entry, looked up): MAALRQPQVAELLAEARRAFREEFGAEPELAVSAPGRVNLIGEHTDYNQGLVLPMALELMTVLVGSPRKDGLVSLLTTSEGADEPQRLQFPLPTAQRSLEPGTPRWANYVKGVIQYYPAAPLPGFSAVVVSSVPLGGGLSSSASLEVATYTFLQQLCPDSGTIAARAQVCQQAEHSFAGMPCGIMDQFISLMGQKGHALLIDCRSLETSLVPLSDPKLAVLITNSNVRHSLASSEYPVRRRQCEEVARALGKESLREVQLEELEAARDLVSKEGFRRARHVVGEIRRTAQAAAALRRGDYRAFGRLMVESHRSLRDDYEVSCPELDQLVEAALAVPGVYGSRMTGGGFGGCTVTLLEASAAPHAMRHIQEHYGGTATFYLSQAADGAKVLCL
# Summary of the method: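 GALK (5 nM) with 35 uM ATP and 100 uM galactose in HEPES pH8.0, MgCl2, NaCl, DTT, BSA; 1 h at room temperature. Residual ATP read by Kinase-Glo Plus luminescence after 10 min.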
# [16] = target: Tyrosyl-DNA phosphodiesterase 1 (Homo sapiens) (UniProt Q9NUW8); experiment: Confirmation Assay for Inhibitors of Tyrosyl-DNA Phosphodiesterase (TDP1) (AID 489007); conditions: recombinant human TDP1 enzymatic activity, dose-response; further: potency means the concentration at half of the fitted maximal effect; nearly all actives have a fitted effect of over 40% in size
# Summary of the method: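 Loss of AlphaScreen signal reports Tdp1 cleavage of a dual-labelled DNA substrate. Conditions: 1 nM E. coli-derived enzyme, 15 nM substrate, 15 min compound preincubation, 5 min reaction, 10 min bead incubation, all at room temperature.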
# [17] = target: Chromobox protein homolog 1 (Homo sapiens) (UniProt P83916); experiment: qHTS Validation Assay for Inhibitors of HP1-beta Chromodomain Interactions with Methylated Histone Tails (AID 488953); further: nearly all actives have a fitted effect of over 50% in size; further: potency means the concentration at half of the fitted maximal effect
# Chromobox protein homolog 1 (Homo sapiens), sequence (P83916 whole entry, looked up): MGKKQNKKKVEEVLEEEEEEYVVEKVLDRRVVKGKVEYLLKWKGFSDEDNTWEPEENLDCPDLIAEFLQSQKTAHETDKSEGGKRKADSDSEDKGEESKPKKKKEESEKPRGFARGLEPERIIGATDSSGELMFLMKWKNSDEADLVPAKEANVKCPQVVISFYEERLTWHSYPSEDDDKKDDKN
# Summary of the method: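 Compounds pinned into a preassembled complex of HP1-beta and trimethyl-K9 histone H3(1-18) biotin peptide (50 nM each; PBS pH 7.4, 0.01% Tween-20). After 30 min, bead-based AlphaScreen detection followed.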
# [18] = target: D(1A) dopamine receptor (Homo sapiens) (UniProt P21728); experiment: HTS Assay for Allosteric Agonists of the Human D1 Dopamine Receptor: Primary Screen for Potentiators (AID 488982); further: potency means the concentration at half of the fitted maximal effect
# Summary of the method: as §1
# [19] = target: Thioredoxin reductase 1, cytoplasmic (Rattus norvegicus) (UniProt O89049); experiment: qHTS Assay for Substrates of Mammalian Selenoprotein Thioredoxin Reductase 1 (TrxR1) (AID 488772);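 further: series mostly up to about 57 µM; a drop in NADPH fluorescence below the no-compound background marks a TrxR1 substrate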
# Summary of the method: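 In this dual-purpose format, potential substrates are identified from the first fluorescence read after selenite addition, not from the 8-minute delta. Rat enzyme is preincubated with NADPH and then with compound at ~22 deg C.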
# [20] = qHTS for Inhibitors of Cell Surface uPA Generation: Validation Assay (AID 493164);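 further: RAW 264.7 macrophage cells exposed to compound for 18 h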
# Summary of the method: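 Compounds are titrated over seven points (2.45 nM–38.3 uM final) onto pre-plated RAW 264.7 cells and incubated for 18 h. Retained intracellular ATP, measured with ATP-Lite, indicates blocked lethal factor entry.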
smiles,measurement,setting,value
CC1OC1P(=O)(O)O (stereo not given),Potency,[1],inactive
same,outcome,[2],inactive
same,outcome,[3],inactive
same,activation,[4],-2.75% (inactive)
same,Potency,[5],inactive
CC(=O)OC1CN2CCC1CC2 (stereo not given),Potency,[6],inactive
CCCCCCC(C)(C)c1ccc([C@@H]2C[C@H](O)CC[C@H]2CCCO)c(O)c1,Potency,[7],inactive
same,Potency,[8],inactive
same,Potency,[1],inactive
same,outcome,[9],inactive
same,outcome,[2],inactive
same,outcome,[3],inactive
same,Potency,[10],inactive
same,Potency,[11],inactive
same,Potency,[12],inactive
same,Potency,[13],16.4 µM (active)
same,activation,[4],1.06% (inactive)
same,Potency,[14],inactive
same,viability change,[14],3.03%
same,outcome,[15],inactive
same,Potency,[5],inactive
[O]=[Cr](=[O])([OH])[O][Cr](=[O])(=[O])[OH],Potency,[16],4.47 µM (active)
C[N+]1(C)CCC(OC(=O)C(c2ccccc2)c2ccccc2)CC1,Potency,[1],inactive
same,outcome,[2],inactive
same,outcome,[3],inactive
same,activation,[4],0.125% (inactive)
same,outcome,[15],inactive
same,Potency,[5],inactive
CCN(CC)c1ncnc2c1ncn2[C@@H]1O[C@H](COP(=O)(O)OP(=O)(O)C(Br)(Br)P(=O)(O)O)[C@@H](O)[C@H]1O,Potency,[1],inactive
same,outcome,[2],inactive
same,outcome,[3],inactive
same,activation,[4],0.312% (inactive)
same,outcome,[15],inactive
CC(Cc1ccc(OCC(=O)O)cc1)NCC(O)c1cccc(Cl)c1 (stereo not given),Potency,[8],inactive
same,Potency,[1],inactive
same,Potency,[17],inactive
same,outcome,[9],inactive
same,outcome,[2],inactive
same,outcome,[3],inactive
same,Potency,[18],inactive
same,Potency,[11],inactive
same,Potency,[12],inactive
same,Potency,[13],inactive
same,activation,[4],0.5% (inactive)
same,Potency,[14],inactive
same,viability change,[14],-9.13%
OC(c1ccccc1)(c1ccccc1)C1CN2CCC1CC2 (stereo not given),Potency,[6],inactive
CCN(CCCl)Cc1ccccc1Br,outcome,[19],inactive
same,Potency,[1],inactive
same,Potency,[17],inactive
same,outcome,[9],inactive
same,outcome,[2],inactive
same,outcome,[3],inactive
same,Potency,[10],inactive
same,Potency,[18],inactive
same,Potency,[12],inactive
same,Potency,[13],inactive
same,activation,[4],-8% (inactive)
same,outcome,[20],inactive
same,Potency,[5],inactive
ClC=C(Cl)Cl,Potency,[6],inactive
[Cl-].[Cl-].[Hg+2],Potency,[6],8.91 µM (active)
NC(N)=Nc1ccc2[nH]c3c(c2c1)C[C@@]1(O)[C@H]2Cc4ccc(O)c5c4[C@@]1(CCN2CC1CC1)[C@H]3O5,outcome,[19],inactive
same,Potency,[1],31.6 µM (active) and 2.12 µM (active)
same,Potency,[17],28.2 µM (active)
same,outcome,[9],inactive
same,outcome,[2],inactive
same,outcome,[3],inactive
same,Potency,[10],inactive
same,Potency,[18],inactive
same,Potency,[11],inactive
same,Potency,[12],inactive
same,activation,[4],0.188% (inactive)
same,outcome,[20],inactive
same,outcome,[15],inactive
same,Potency,[5],inactive
O=[N+]([O-])c1ccc(F)c([N+](=O)[O-])c1,Potency,[6],inactive
CCCC(C)C1(CC)C(=O)NC(=O)NC1=O (stereo not given),Potency,[6],inactive
N#C/C(=C/c1ccc(O)c(O)c1)C(N)=S,Potency,[8],2.99 µM (active)
same,Potency,[1],13.4 µM (active)
same,Potency,[17],12.6 µM (active)
same,outcome,[9],inactive
same,Potency,[18],0.517 µM (active)
same,Potency,[11],inactive
same,Potency,[13],inactive
same,Potency,[14],inactive
same,viability change,[14],0.144%
same,outcome,[20],inactive
CNC(=O)OCC[N+](C)(C)C,Potency,[1],inactive
same,outcome,[2],inactive
same,outcome,[3],inactive
same,Potency,[6],inactive
same,activation,[4],-0.438% (inactive)
O=P(O)(O)C(Cl)(Cl)P(=O)(O)O,Potency,[1],inactive
same,outcome,[2],inactive
same,outcome,[3],inactive
same,Potency,[6],inactive
same,activation,[4],-0.25% (inactive)
same,outcome,[15],inactive
same,Potency,[5],inactive
